What all share (test): NCI-60 one-dose screen, 48 h (100 = growth as untreated, 0 = no growth, -100 = all killed)
What all share (conditions): 10 µM unless noted

Experiment [1] deals with DU-145 prostate.
Experiment [2] relates to K-562 leukemia.
Experiment [3] relates to MALME-3M melanoma.
Experiment [4] deals with MDA-MB-231 breast.
The test system of experiment [5] is RXF 393 renal.
Experiment [6] concerns SF-268 CNS.
The subject of experiment [7] is SF-295 CNS.
For experiment [8], the system named is SF-539 CNS.
The test system of experiment [9] is UACC-257 melanoma.
For experiment [10], the system named is M14 melanoma.

Results on 12 compounds are retold here after PubChem BioAssay (NCI).

About 83,000 compounds went through this panel and 20% of them were active in at least one assay; those are over-represented in the sample as a whole.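 96-well plates, one dose, 48 hours. Percent growth reported; active if below 10.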 Values without a mark were called inactive. Active and inactive are the calls of the source.

Consider `O=C(N/N=C/c1ccc(F)cc1)c1ccc(C(F)(F)F)nc1Nc1cccc(C(F)(F)F)c1`, for which the growth in experiment [1] is 17.9%; in [2], -6.25% (active); in experiment [3], 2.96% (active); in experiment [4] it was -11.5% (active); in [5], -10.7% (active); in [6], 9.8% (active). The growth in experiment [7] was -44.5% (active); in experiment [8], -0.388% (active); in experiment [9], -2.34% (active); in experiment [10], 19.9%.

Take `Cc1cccc(Cl)c1NC(=O)c1ccc2nc(NC(=O)NCCN(C)C)sc2c1`: the growth in experiment [1] was 104%; in experiment [2] it was 14.7%; in experiment [3], 70.7%; in experiment [4] it was 92.6%; in [5] it was 47.5%; in [6], 93.6%. In addition, the growth is 86.7% in experiment [7], 79.8% in experiment [8], 86.1% in [9] and 90.5% in experiment [10].

As for `O=[N+]([O-])c1ccc(-c2nc(N3CCOCC3)c3c4c(sc3n2)CCCC4)cc1`, the growth in experiment [1] was 113%; in [2] it was 99.6%; in experiment [3], 89.2%; in [4] it was 81%; in [5], 104%; in experiment [6], 94.8%. For the same compound, the growth in [7] is 87.4%; in experiment [8] it was 102%; in [9], 92.7%; in experiment [10], 85.6%.

Consider `N#Cc1cnc(NCCc2ccncc2)nc1-n1cnc2ccccc21`, for which the growth in experiment [1] was 51.9%; in experiment [2], 60.9%; in [3], 69%; in experiment [4], 76.2%; in experiment [5], 52.7%; in [6], 53%. The growth in experiment [7] was 75.1%; in [8], 61.3%; in experiment [9], 102%; in [10], 47.9%.

In the case of `CCS/C(Nc1ccccc1)=C(\C#N)C(=O)N/N=C/c1ccc(Cl)cc1Cl`, the growth in experiment [1] is 20%; in experiment [2], 7.35% (active); in experiment [3], 38.1%; in experiment [4], 39%; in experiment [5] it was 2.63% (active); in experiment [6], 34%. Besides, the growth in [7] is 17%; in experiment [8] it was 4.25% (active); in experiment [9], 51.9%; in [10] it was 21%.

Turning to `COc1ccc(OC)c(-c2c(C#N)c(-c3cccs3)nc3c2c(-c2ccccc2)nn3-c2ccccc2)c1`, the growth was 111% in experiment [1]; 106% in experiment [2]; 106% in experiment [3]; 105% in experiment [4]; 109% in experiment [5]; 97.4% in [6]. Further, the growth was 101% in [7], 93.5% in experiment [8], 105% in experiment [9] and 105% in experiment [10].

As to `N#C/C(=C/c1ccc([N+](=O)[O-])cc1)n1nnc2cc(F)c(F)cc21`, the growth in [1] was 54.2%; in experiment [2] it was 13.9%; in [3] it was 74.8%; in experiment [4], 84.7%; in [5], 83.3%; in experiment [6], 90.5%. Further, the growth in experiment [7] was 91.4%; in [8] it was 20.7%; in experiment [9], 65.5%; in [10], 70.1%.

With `CCN(c1ccc(Cl)cc1)c1nc(-c2ccc([N+](=O)[O-])cc2)cs1`, the growth in experiment [1] was 103%; in [2], 88.9%; in experiment [3], 80.5%; in experiment [4], 90.6%; in experiment [5], 113%; in experiment [6], 110%. Moreover, the growth was 100% in experiment [7], 99.6% in experiment [8], 104% in [9] and 99.7% in experiment [10].

As to `CCCCCCCCCCCCCCCC(N)c1ccccc1` (stereo not given), the growth in [1] was -62.9% (active); in experiment [2] it was 0.445% (active); in experiment [3], 79.5%; in [4], -71.9% (active); in [5] it was -89.4% (active); in experiment [6] it was -38.9% (active). Besides, the growth in experiment [7] was -49.5% (active); in experiment [8], 88.4%; in experiment [9], 82.6%; in [10] it was 3.85% (active).

In the case of `O=C(c1ccc(-c2ccccc2)cc1)c1ccc([N+](=O)[O-])cc1`, the growth in experiment [1] is 121%; in [2] it was 69.8%; in experiment [3], 163%; in experiment [4] it was 90.8%; in experiment [5], 109%; in [6], 102%. Further, the growth in experiment [7] is 83.6%; in [8], 107%; in experiment [9] it was 121%; in experiment [10], 94.5%.

Regarding `Cc1ccccc1/C=C1\CN(C(=O)OC(C)(C)C)C/C(=C\c2ccccc2C)C1=O`, the growth in experiment [1] was 9.09% (active); in experiment [2], 5.76% (active); in experiment [3] it was 73.7%; in [4], 42.7%; in experiment [5], 61.1%; in experiment [6], 2.68% (active). Further, the growth is 24.6% in experiment [7], 31.2% in experiment [8], 74.3% in experiment [9] and 30.7% in [10].

Turning to `O=C(Cn1c2c(c3ccccc31)CCCC2)Nc1ccc(-c2nc3ccccc3s2)cc1`, the growth in experiment [1] was 98.8%; in experiment [2] it was 74.4%; in [3], 105%; in [4], 96%; in experiment [5] it was 105%; in experiment [6], 97.6%. For the same compound, the growth was 103% in experiment [7], 102% in experiment [8], 106% in [9] and 108% in [10].
